# ARNT-TACC3 inh: disruptors of human ARNT/TACC3 interaction | AlphaScreen His-ARNT PAS-B/GST-TACC3 binding, luminescence; TACC3 fragment carries E629A point mutation | inhibition, % at 9.99 µM | 390,000 tested, 0.66% active | AID 623870;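 active means mean inhibition of replicates at least 50% and at least half of replicates each reaching 50%; inconclusive means half or more replicates reach 50% but mean below 50%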;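 further: 0% = complete ARNT plus TACC3 wells and 100% = ARNT alone without TACC3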
# Vif inh: inhibitors of HIV Vif | inhibition, % at 7.49 µM | HEK293T cells, Vif self-association by quenched fluorescence, imaging, 24 h | 340,000 tested, 0.35% active | AID 602346; in the data active means inhibition above about 50%, passing the limit was not always enough; inconclusive means no clear call, values can overlap the other calls; inactive means below about 31%
# Cardio protect: myocardial damage modulation in H9c2 cells. protection from H2O2 cell death, % at 20 µM. AID 588492. 360,000 tested, 0.63% active. H9c2 cardiomyocytes, H2O2 injury protection, ATPLite, 2 h;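 active means compounds giving at least 50% protection of heart cells from peroxide-induced death in the single-dose screen, raw or plate-pattern-corrected value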;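 further: 0% = DMSO wells with peroxide and 100% = DMSO wells without peroxide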
# N-glyco inh: N-linked glycosylation inhibition. D54 ERlucT glycosylation luciferase reporter, 24 h; percent of 100 nM tunicamycin response. 360,000 tested, 0.23% active. reporter increase, % at 12.5 µM;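 active means mean luciferase reporter signal, scaled so untreated is 0 and the glycosylation-blocking control 100, at or above a set limit in every replicate; inconclusive means mean reaches the limit but not every replicate does; inactive means mean below the limit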;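 further: luciferase carries N-glycosylation sites so blocking glycosylation raises the light; 0% = median of neutral control wells and 100% = median of 100 nM tunicamycin wells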
# aDG glyco act: alpha-DG glycosylation activation; Pro5-aDG cells, alpha-DG glycosylation AlphaScreen (IIH6); 0% Pro5, 100% B10-LARGE cell signal; activation, % at 10 µM; 360,000 tested, 0.22% active; AID 624168;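 active means activation of at least 8% versus controls, or a plate z-score of at least 8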;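 further: Pro5 are CHO cells carrying HIG-tagged alpha-DG that lacks glycosylation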
# * marks the source's active call; other numbers are inactive results; u = inconclusive; x = no result shown; + = active, no number. Shown are actives, neighbours in structure and some others; about 1.7% of the full set was active somewhere.
SMILES,ARNT-TACC3 inh,Vif inh,Cardio protect,N-glyco inh,aDG glyco act
O=C1c2ccccc2NC(c2ccc(-c3ccc(Br)cc3)o2)N1O (configuration not stated),3,-8,65*,-10,0
CC(=O)N(C)C[C@@H]1Oc2ncc(C#C[C@@H](C)O)cc2C(=O)N([C@@H](C)CO)C[C@@H]1C,-3,x,x,x,x
C[C@H]1CN([C@@H](C)CO)C(=O)CCCn2nncc2CO[C@@H]1CN(C)S(=O)(=O)c1ccc(Cl)cc1,-7,x,x,x,x
COc1cc(/C=C2\CC/C(=C\c3ccc(OCCO)c(OC)c3)C2=O)ccc1OCCO,x,3,81*,6,-1
O=C(C[C@H]1CC[C@@H](NC(=O)CCN2CCCCC2)[C@H](CO)O1)NCc1ccc(Cl)c(Cl)c1,-6,x,x,x,x
CC(O)C(NS(=O)(=O)c1ccc(Cl)cc1)C(=O)OCC(=O)c1ccc2c(c1)NC(=O)CO2 (configuration not stated),3,-1,-4,1,0
Nc1nonc1-n1nnc(C(=O)N/N=C/c2ccccn2)c1CNc1ccccc1,47*,-4,50*,2,0
C[C@@H]1CN([C@H](C)CO)C(=O)c2cc(C3=CCCCC3)cnc2O[C@H]1CN(C)C(=O)Cc1cccnc1,+,x,x,x,x
O=C(CSc1nncn1-c1ccccn1)Nc1cccc(Cl)c1,-1,-5,5,-1,0
COc1ccc(-n2c(O)c(/C=N/Nc3nc(C)cc(C)n3)c3ccccc3c2=O)cc1OC,3,-11,62*,-6,0
CC(C)NC(=S)N/N=C/c1cc(Br)ccc1O,53*,-5,12,-7,4
O=C(CCc1nc2ccccc2c(=O)[nH]1)NNC(=O)c1ccc(F)cc1,-8,-5,78*,0,0
Cc1cnc(NC(=O)CN2CCN(c3ccccn3)CC2)s1,x,114*,4,-2,-1
CC(C)(C)OC(=O)CNC(=O)c1[nH]cnc1C(=O)NC1CCN(C(=O)OC(C)(C)C)CC1,4,x,x,x,x
COC(=O)C[C@H]1C[C@H]2c3cc(N(C)C)ccc3O[C@H]2[C@H](CO)O1,34,x,x,x,x
O=C(CSc1nc2ccccc2c(=O)[nH]1)Nc1ccccc1O,8,9,23,2,0
COc1ccc(-n2cc(-c3ccccc3)c3c(NCCCN4CCOCC4)ncnc32)cc1,12,-4,12,-6,0
C[C@H]1CN([C@@H](C)CO)C(=O)Cc2cc(NS(=O)(=O)c3ccccc3)ccc2O[C@@H]1CN(C)S(=O)(=O)c1cn(C)cn1,5,x,x,x,x
COc1cccc(OC)c1C(=O)Nc1ccc(Br)c(C(=O)c2ccccc2)c1,0,-6,54*,-10,0
O=C1C=C(Nc2ccc(F)cc2)c2ccccc2C1=O,-1,5,-25,-11,8.9*
CO[C@@H]1CN(C)C(=O)c2ccc(NS(=O)(=O)c3ccccc3C)cc2OC[C@H](C)NC[C@@H]1C,0,x,x,x,x
CN1c2ccc(C#Cc3cccnc3)cc2[C@H]2[C@H](CCN2C(=O)C2CCCCC2)[C@@H]1CO,2,x,x,x,x
C[C@H]1CN([C@@H](C)CO)C(=O)c2cc(NC(=O)Cn3cnnn3)ccc2O[C@H]1CN(C)C(=O)Nc1ccc(C(F)(F)F)cc1,-3,x,x,x,x
C[C@@H]1CN([C@@H](C)CO)C(=O)c2cc(C3=CCCC3)cnc2O[C@H]1CN(C)C(=O)c1ccc(F)cc1,2,x,x,x,x
CC(C)c1ccc(S(=O)(=O)/N=C2\C=C(NS(=O)(=O)c3ccccc3)C(=O)c3ccccc32)cc1,47*,-2,-13,3,0
SMILES,ARNT-TACC3 inh,Vif inh,Cardio protect,N-glyco inh,aDG glyco act
C[C@@H](NC(=O)c1nc[nH]c1C(=O)N1CCN(c2ccccc2)CC1)c1ccccc1,10,3,6,28*,0
O=C(Nc1ccccc1)c1cccc2c(-c3cccnc3)coc12,x,-1,63*,8,0
Cn1c2ccccc2c2nnc(NN)nc21,8,0,15,3,0
CCCCCCC[C@@H](C/C=C/CCC(=O)N(C)C/C(=C/Cl)C/C(=C\C(=O)N1CC(OC)=CC1=O)OC)OC,-22,x,-37,77*,0
O=C(CN(Cc1ccccc1)C(=O)CNS(=O)(=O)c1ccccc1)NCC1CCCO1 (configuration not stated),-1,4,4,0,0
CCS(=O)(=O)Nc1ccc2c(c1)C(=O)N(C)C[C@H](OC)[C@H](C)CN(Cc1ccccn1)[C@@H](C)CO2,5,x,x,x,x
CNC[C@@H]1Oc2ccc(N(C)C)cc2CC(=O)N([C@@H](C)CO)C[C@@H]1C,-6,x,x,x,x
O=C(c1ccc2c(c1)N(Cc1ccc(F)cc1)CCS2)N1CCOCC1,8.5*,2,-6,1,0
N#Cc1cnn2cc(-c3ncc(C(F)(F)F)cc3Cl)cnc12,-23,11,59*,0,0
CC(C)(C)OC(=O)NCc1ccc(NC(=O)c2nc[nH]c2C(=O)NCCCCCCNC(=O)c2[nH]cnc2C(=O)Nc2ccc(CNC(=O)OC(C)(C)C)cc2)cc1,-8,-3,51*,-2,0
CCCOc1ccc2ccccc2c1/C=N/n1c(C)nnc1-n1nc(C)cc1C,16,5,-13,27*,0
NC(=O)NC(=O)CC1S/C(=N/N=C2/NC(=O)CS2)NC1=O (configuration not stated),66*,21,5,3,0
COc1cc(/C=N/NC(=O)c2ccncc2)ccc1OCC(=O)Nc1ccccc1,18,-17,25,-3,0
CCC(=O)N1[C@H](CO)[C@H](c2ccc(-c3cccnc3)cc2)[C@@H]1CN(C)C(C)=O,3,x,x,x,x
Cc1ccc(NC(=O)c2nc[nH]c2C(=O)Nc2ccccc2F)cc1,x,90*,-1,5,0
O=C1[C@@H]2Cc3c([nH]c4ccccc34)C(c3ccccc3)N2C(=O)CN1C1CC1 (some centres not stated),-3,1,7,1,0
COCCNC(=S)Nc1cc(OC)c(OC)cc1C#N,50*,2,3,3,0
NC(=O)c1cccc(-c2coc3c(C(=O)NCCc4ccccc4)cccc23)c1,x,-12,60*,3,0
O=C(O)CC1S/C(=N/N=C/C=C/c2ccccc2)NC1=O (configuration not stated),40,0,0,2,0
CCOC(=O)N/N=C/c1ccc(N(CC)CC)cc1O,11,1,19,16,0
CCCCCCCC/C=C\CCCCCCCC(=O)NCCc1ccc(O)c(O)c1,5,2,67*,8,0
O=C(CCNC(=O)c1ccco1)Nc1ccc(OC(F)(F)F)cc1,20,111*,2,1,0

# Screening results as filed in PubChem BioAssay.
